Assay results reported in the supplement of paper PMC3334620.
Whole data set: some 33,000 sequences, median “E-score (-0.5 to 0.5)” near -0.012, cut for the highest 2% near 0.29. This excerpt belongs to a sample that is enriched for the highest values.

molecular target: T1, Ybr033w (UniProt P38073); test: PBM E-score (8-mer binding enrichment) (E-score (-0.5 to 0.5)); higher = stronger / more preferred TF binding; conditions: protein concentration: 200 nM; construct: GST-full length
T1 sequence: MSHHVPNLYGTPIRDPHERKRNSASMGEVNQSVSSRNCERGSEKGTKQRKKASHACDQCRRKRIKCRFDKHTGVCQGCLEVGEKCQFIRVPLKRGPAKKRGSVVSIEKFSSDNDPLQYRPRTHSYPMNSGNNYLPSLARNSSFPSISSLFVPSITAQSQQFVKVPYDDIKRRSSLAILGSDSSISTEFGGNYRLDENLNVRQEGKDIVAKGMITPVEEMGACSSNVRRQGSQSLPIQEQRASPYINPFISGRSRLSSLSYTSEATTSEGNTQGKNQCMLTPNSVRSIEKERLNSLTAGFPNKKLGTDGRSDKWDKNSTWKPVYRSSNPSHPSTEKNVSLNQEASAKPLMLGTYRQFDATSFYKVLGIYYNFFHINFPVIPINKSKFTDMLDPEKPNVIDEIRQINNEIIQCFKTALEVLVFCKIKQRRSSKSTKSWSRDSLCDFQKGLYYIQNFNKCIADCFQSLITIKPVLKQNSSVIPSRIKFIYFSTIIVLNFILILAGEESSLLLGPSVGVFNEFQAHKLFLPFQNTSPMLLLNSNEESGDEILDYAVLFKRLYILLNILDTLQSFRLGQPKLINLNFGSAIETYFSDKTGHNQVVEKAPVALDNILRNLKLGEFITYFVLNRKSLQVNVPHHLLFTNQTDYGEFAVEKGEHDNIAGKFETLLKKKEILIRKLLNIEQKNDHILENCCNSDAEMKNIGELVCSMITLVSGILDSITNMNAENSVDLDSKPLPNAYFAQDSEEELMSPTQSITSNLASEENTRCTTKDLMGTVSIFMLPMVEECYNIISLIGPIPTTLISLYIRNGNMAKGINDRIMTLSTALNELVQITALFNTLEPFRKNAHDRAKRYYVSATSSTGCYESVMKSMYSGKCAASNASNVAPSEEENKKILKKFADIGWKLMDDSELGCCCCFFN
Experimental: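 Universal 'all 10-mer' protein binding microarrays (Agilent AMADID 015681) probed with GST-tagged S. cerevisiae TFs (full-length or DBD) made by in vitro transcription/translation (PURExpress), about 100-200 nM. Bound TF was detected with fluorescent anti-GST. Each ungapped 8-mer (which stands for itself and its reverse complement) is scored by the PBM enrichment score (E-score), a modified Wilcoxon-Mann-Whitney statistic from -0.5 to +0.5, computed with the Universal PBM Analysis Suite. Scale: above 0.35 generally sequence-specific binding.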

Row | Sequence | PBM E-score
1 | AAAGTTGG | 0.0498
2 | CGCGAGTC | -0.0881
3 | AAAAAAAG | 0.273
4 | GATAATGC | 0.115
5 | ATTGATGG | 0.213
6 | ATGGGATC | -0.0796
7 | AACGACTC | -0.219
8 | TCATCGGA | 0.109
9 | CAATTAAC | 0.224
10 | GACCAGGC | -0.164
11 | TATCTCAA | 0.32
12 | CCCACCAC | -0.0659
13 | AATATACA | 0.316
14 | CTCTGCGA | -0.0389
15 | ACATGTTC | 0.0642
16 | CACTTTTA | 0.0413
17 | ACGCAACG | 0.0621
18 | GTATATTA | 0.257
19 | AAGTCTAT | -0.00931
20 | ATGGGAAA | 0.0136
21 | GATATAGC | 0.156
22 | ATTCCACC | 0.208

Row | Sequence | PBM E-score
23 | ACATTAAA | 0.225
24 | AATAATTC | 0.386
25 | ATCTGGGC | -0.0818
26 | ATATATAG | 0.332
27 | CGCTCTGC | -0.0367
28 | ACTCTAAC | 0.17
29 | AAATCTCT | 0.152
30 | CAGCACTC | 0.0472
31 | TCACGCCA | -0.081
32 | GAAATCCA | 0.108
33 | TACTGGCA | -0.0764
34 | AATAATAA | 0.399
35 | CTATTTTC | 0.284
36 | TACATTAA | 0.345
37 | CTCCGGAA | 0.22
38 | CCCCTTTC | -0.262
39 | AAGCTAAA | 0.107
40 | AAATACTC | 0.316
41 | ATTACTAA | 0.225
42 | AATATGAT | 0.317
43 | TCTCCAGA | -0.189
44 | CCAAAGAG | -0.0366

Row | Sequence | PBM E-score
45 | AACATTTA | 0.296
46 | AAAATGAT | 0.369
47 | GAATAACC | 0.113
48 | AGACTGCA | -0.156
49 | AAATAAGG | 0.00755
50 | GTCGCGAC | 0.234
51 | CACGACAA | -0.0495
52 | GATACCCA | 0.0285
53 | ATTGTTTC | 0.199
54 | CATGCGAG | -0.217
55 | GTTGCAAA | 0.231
56 | CCGGAAAG | -0.0245
57 | ATATTTAG | 0.321
58 | ATGGTCTC | -0.0831
59 | CTATTAAC | 0.268
60 | CGACAAAC | 0.0224
61 | AATCAGCT | 0.185
62 | TCTAATAA | 0.291
63 | TAGTAATA | 0.241
64 | AAAGCAAT | 0.16
65 | GCACACCA | -0.145
66 | CTTGCTGA | 0.0188

Row | Sequence | PBM E-score
67 | ATACCATA | 0.297
68 | AAGTTAAG | -0.149
69 | GGGAAGAA | 0.256
70 | ATCTATTA | 0.327
71 | TATGTCAA | 0.318
72 | GGTTCTAC | -0.0153
73 | CTTTGTGC | -0.00737
74 | CCAGGTAG | -0.0963
75 | TCTCTGCA | -0.162
76 | ATAGCTTG | -0.0519
77 | GAGAGCTC | -0.197
78 | AAACAAAC | 0.229
79 | AAAGATAC | 0.12
80 | AAGTTATG | 0.206
81 | CCAAGAAA | 0.167
82 | TTAAATAA | 0.264
83 | ATTGAAAG | 0.111
84 | ATAAAAAG | 0.316
85 | AACTTGAA | 0.251
86 | ACTCTTCC | -0.0223
